Hits are enriched below; roughly 13% of the tested compounds scored in any of these assays.
HCV inhibitor – qHTS Assay for Inhibitors of Hepatitis C Virus (HCV). Huh7.5.1 HCVcc-Cre infection, luciferase reporter, 44 h. Potency, µM (doses to about 41.8 µM), for inactives: at the top dose activity change, negative = inhibition, most hits filed as inhibitors. 340,000 compounds, 3.4% hits. AID 651820, 2012; active means well fitted inhibition curve with a large enough effect; inconclusive means small, poorly fitted or top-dose-only effect, or another doubt; inactive means no such curve, though single readings can be large or run the other way; further: potency means the concentration at half of the fitted maximal effect; on the % scale 0 is the no-effect control and ±100 the full control effect
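After 44 h co-culture of compound, cells and HCVcc-Cre (~0.5 moi), substrate is added for 15 min at room temperature and luciferase measured over 15 sec. Cells were seeded at 1,000/well and pre-cultured 4 h.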
MARV entry inh – qHTS for inhibitors of binding or entry into cells for Marburg Virus. Marburg virus pseudotyped entry inhibition, cell reporter. Potency, µM (top dose mostly 37.8 µM), for inactives: at the highest dose activity change, negative = inhibition, usual class: inhibitors. 300,000 compounds, 1.8% hits; calls by dose curve; tested in HEK293 cells; further: potency means the concentration at half of the fitted maximal effect; on the % scale 0 is the no-effect control and ±100 the full control effect
Lassa entry inh – qHTS for Inhibitors of binding or entry into cells for Lassa Virus; Lassa virus pseudotype entry inhibition, cell reporter; Potency, µM (series often up to 37.9 µM), for inactives: at the top dose activity change, negative = inhibition, usual class: inhibitors; 300,000 compounds, 1.2% hits; AID 540256, 2011; calls by dose curve; tested in HEK293 cells; further: potency means the concentration at half of the fitted maximal effect; on the % scale 0 is the no-effect control and ±100 the full control effect; nearly all actives have a fitted effect of over 50% in size
CHX counter – Cycloheximide Counterscreen for Small Molecule Inhibitors of Shiga Toxin; cell reporter, cycloheximide protein synthesis inhibition counterscreen; max response, %; 300,000 compounds, 12% hits; AID 2314, 2010; in the data active means max response mostly above about 13%, no sharp cut-off; inactive means mostly below about 14%; further: read at 38.3 µM for the half of the compounds with a filed dose; 0% is about no effect
Shiga toxin inh – A qHTS for Small Molecule Inhibitors of Shiga Toxin | Vero cells, Shiga toxin protein synthesis inhibition reporter | inhibition, % at 38.7 µM | 290,000 compounds, 9.2% hits | AID 2315, 2010; in the data active means inhibition mostly above about 28%, no sharp cut-off; inactive means mostly below about 43%; further: 0% is about no effect
FMDV inh – High Throughput Screening for Foot and Mouth Disease Virus Antivirals; 410,000 compounds, 1.2% hits; AID 1159524, 2015; Potency, µM (top dose mostly 57.9 µM), inactives show top-dose activity change, negative = inhibition, most hits filed as inhibitors; FMDV antiviral cell-based qHTS; calls by dose curve; tested in HEK293T cells; further: read-out not given here; potency means the concentration at half of the fitted maximal effect; on the % scale 0 is the no-effect control and ±100 the full control effect; nearly all actives have a fitted effect of over 45% in size
* = called active by the depositor; ? = inconclusive; . = not tested or not shown; ! = a repeat was not active; [ ] = remark or other dose.

SMILES	HCV inhibitor	MARV entry inh	Lassa entry inh	CHX counter	Shiga toxin inh	FMDV inh
O=C(Nc1cn(-c2ccccc2)nc1-c1ccc(Cl)cc1)c1ccccc1	?	?	0%	-2	-5	0%
O=C(O)c1ccc(C[n+]2c(-c3ccccc3)csc2Nc2ccccc2)cc1	13%	-17%	1%	-1	-6	-26%
O=S(=O)(NCCNS(=O)(=O)c1cccs1)c1cccs1	21%	15%	4%	-3	-4	28%
O=C1CC(N2CCN(c3ccccn3)CC2)C(=O)N1c1ccc(Cl)cc1 (stereo not drawn)	9%	.	.	1	7	-19%
Cc1cc(OCC(=O)Nc2ccc(N3CCN(C(=O)c4ccco4)CC3)cc2)cc(C)c1Cl	?	-41%	-35%	-2	-11	6.3µM*
O=C(NC1CCCCC1)c1ccc2c(c1)OCCO2	27%	?	-9%[46.1 µM]	21*	42*	35%
CCOc1ccc(NC(C(=O)Nc2cccc(C(C)=O)c2)c2ccccc2)cc1 (stereo not drawn)	-20%	?	-12%	0	-3	12%
O=C(NCCc1ccc(F)cc1)N1CCOCC1	0%	3%	18%	18*	23	0%
O=C(COC(=O)c1cccc(S(=O)(=O)N2CCc3ccccc32)c1)Nc1ncc(C(F)(F)F)cc1Cl	3%	-15%	-20%	0	-11	-15%
N#Cc1ccccc1NC(=O)CSc1nnc(-c2ccccc2)n1-c1ccccc1	1%	?	?	-2	-7	?
CC(C)c1ccc(C(=O)Nc2cccnc2)cc1	-5%	4µM*	?	36*	.	-12%
Cc1ccccc1-c1cc2nc(C)c(Cl)c(=O)n2[nH]1	11%	13µM*	?	.	.	41%
CC(=O)Nc1ccc(C(=O)Nc2ccncc2)cc1	12%	.	.	0	-7	1%
COc1ccc(S(=O)(=O)NC(N)=NCCc2ccccc2OC)cc1	-9%	-13%[46.1 µM]	?	10	-3	-7%
CC(=O)N(/N=C1\Sc2ccccc2C1=O)c1ccc(C)cc1C	4%	?	10µM*	59*	121*	?
COc1cc(OC)c(C(=O)N2CCN(c3ccccn3)CC2)cc1OC	6%	.	.	-2	-12	-4%
COc1cc(C(=O)NNC(=O)COc2ccc(Cl)cc2)ccc1OCC(=O)N1CCOCC1	-3%	-16%	0%	.	.	-14%
O=C(C[n+]1cc(-c2ccc(F)cc2)n2c1CCC2)c1cccs1	-1%	16%[46.1 µM]	8%	18*	89*	0%
COC(=O)c1ccc(NC(=O)Nc2ccc(F)c(Cl)c2)cc1	11µM*	4%	0%	28*	49*	-48%
Cc1ccc(CSc2nnc(-c3ccc(S(=O)(=O)N4CCCC4)cc3)o2)cc1	-7%	?	-18%	-1	-15	1%
C=C1CCC2[C@](C)(CO)[C@H](O)CC[C@@]2(C)[C@@H]1C/C=C1/C(=O)OC[C@H]1O (stereo partly drawn)	.	.	.	.	.	-15%
CN1c2ccccc2C(C)(C)[C@]12C=Cc1cc(O)ccc1O2	13µM*	?	-16%	38*	58	?
O=C(NCc1ccccc1)c1cnc2n(c1=O)CCS2	1%	15%[46.1 µM]	14%	-3	-13	-3%
CCc1cc(C(=O)NNC(=S)NCc2ccccc2)cs1	0%	16%	0%	4	26	34%
O=C1C(Cl)=C(NCCN2CCCCC2)C(=O)c2ccccc21	7.9µM*	.	.	54*	49*	40µM*
SMILES	HCV inhibitor	MARV entry inh	Lassa entry inh	CHX counter	Shiga toxin inh	FMDV inh
COCCCN1CN=C(Nc2nc3ccccc3o2)NC1	17%	1%	15%	40*	61*	70%
O=C1CCC([N+](=O)[O-])C(c2cccc([N+](=O)[O-])c2)N1 (stereo not drawn)	18%	-4%[46.1 µM]	-1%	-2	-12	-1%
O=C1CN(C(=O)/C=C/c2cccc(Cl)c2)c2ccccc2N1	14µM*	?	?	-3	-10	-11%
Cc1ccc(-c2nc3cc(NC(=O)C(C)C)ccc3o2)cc1C	?	?	?	83*	95*	-67%
COc1cccc(N2CCN(C(=O)C3CCCN(S(=O)(=O)c4ccc5c(c4)oc(=O)n5C)C3)CC2)c1 (stereo not drawn)	13µM*	-18%[46.1 µM]	3%[46.1 µM]	-2	3	?
Nc1c(C(=O)c2ccc(Br)cc2)oc2ccccc12	-1%	0%	11%	30*	45*	19%
Cc1cc(C(=O)COC(=O)/C=C/c2cccc(F)c2)c(C)n1C	-13%	15%[46.1 µM]	-5%	29*	77*	23%
CC(Nc1nc(=S)nc(Nc2ccc(F)cc2)[nH]1)c1ccccc1 (stereo not drawn)	-23%	.	.	-3	.	-15%
Cc1nn(C)cc1CNC(=O)Nc1ccc(Br)cc1Cl	?	0%	10%	5	19	12%
O=C(O)c1cccc(NC2=Nc3cccc4cccc2c34)c1	8%	.	.	6.7*	38*	0%
Cc1cc(C)cc(NC(=O)N2CCCC2C(=O)Nc2ccc(-n3cnnn3)cc2)c1 (stereo not drawn)	11%	-7%	-1%	-3	3	-13%
COc1ccc(C(=O)N(CC(=O)Nc2sc(C)c(C)c2C(N)=O)C2CCCC2)cc1	-11%	?	-13%	23*	33	-30%
O=C(/C=C/c1cccs1)c1ccc(Br)cc1	16%	2%	27%	40*	31	-4%
Cc1cc(C)c(C)c(S(=O)(=O)N2CCN(c3ncnc4ccccc34)CC2)c1C	2.5µM*	.	.	.	.	16µM*
O=C(OCCN1CCCCC1)c1ccc(O)cc1	13%	19%	6%	23*	19	7%
CCn1c(-c2ccc(F)cc2)cnc1SCC(=O)N1CCc2ccccc21	7%	28%	?	34*	97*	.
Cc1csc(NC(=O)c2cc3c(s2)CCC3)n1	7%	13µM*	?	64*	86*	-41%
Cc1ccc(Cn2c(=N)n(CC(O)COc3ccccc3)c3ccccc32)cc1 (stereo not drawn)	?	16µM*	?	-6	-22	0%
NNC(=O)c1nn(-c2ccc(Cl)cc2)cc1O	5%	.	.	-3	7	-2%
O=C(Nc1cccc(C(F)(F)F)c1)Oc1ccc(Cl)c2cccnc12	?	?	?	27	21	?
O=C(COc1ccccc1)Nc1ccc(Cl)cc1C(=O)c1ccccc1	-6%	?	-23%	5	-3	-19%
CC1CCN(S(=O)(=O)c2ccc(S(=O)(=O)NCc3ccccc3)cc2)CC1	9%	-2%	-10%	-2	-4	33%
C=CCOc1ccc(CNc2nccs2)cc1OC	10µM*	8%	7%	26*	22*	7%
